Source: PubChem BioAssay AID587 (National Center for Advancing Translational Sciences (NCATS), 2007)
In all, about 59,000 compounds went through this assay and about 35 (0.06%) were called active. Roughly 19% stayed inconclusive and do not appear here. The sample holds actives, similar compounds and a random draw of the others, so the mix is not that of the screen. No stated cut-off is given here; in the data, active means max dye-equivalent concentration above about 10 nM; inconclusive means between about 1.1 nM and that limit; inactive means weaker than that.

Test: qHTS Assay for Spectroscopic Profiling in Texas Red Spectral Region
Settings: Compound fluorescence, Texas Red channel, 547/618 nm
From the text: NIH Molecular Libraries Screening Centers Network [MLSCN] NIH Chemical Genomics Center [NCGC] […] Occasionally, the artifactual effect may originate from the compound#s own spectral or other biophysical properties which generally tend to track its assay concentration. Pre-screening/profiling the library with respect to the compounds# spectral properties should help one exclude false positives early on. While the most informative fluorescent profiling data set is obtained by performing a full excitation and emission scan of each well by using a monochromator-based plate reader, such an approach is practical only on a very limited scale as scanning each well requires long time. An alternative approach, applied here, is to perform plate reader scans using selected excitation and emission wavelength pairs to generate a multidimensional relational database that correlates compound concentration and the respective relative fluorescence intensity at a given wavelength set. A standard curve of Texas Red (TR) present on each plate as six-point concentration series, was used to compute a normalized fluorescence response, termed dye-equivalent concentration, for each compound at each concentration.
NCGC Assay Protocol Summary: Buffer: 100 mM Tris buffer, pH 8.0 Dye standard plate: The wells in columns 1 through 4 of a Kalypsys polypropylene 1536-well compound plate were filled with standard solutions of fluorophore corresponding to the spectral region of interest. Solutions of TR were placed in the following wells: U1, V1: 3 mM, U2, V2: 300 uM, U3, V3: 30 uM, U4, V4: zero (DMSO), W1, X1: 3 uM, W2, X2: 900 nM, W3, X3: 300 nM, W4, X4: zero (DMSO). Assay Steps: Six uL of buffer were dispensed to 1536-well Greiner black plates. Compounds and dye standards (23 nL) were transferred via Kalypsys PinTool. The plates were incubated for 15 min at room temperature, and then read on ViewLux (Perkin-Elmer) High-throughput CCD imager using 547 nm and 618 nm excitation and emission filter set. Keywords: NIH Roadmap, MLSCN, MLI, MLSMR, qHTS, NCGC, Texas Red, Fluorescent Profiling.

Max dye-equivalent concentration, inactive:
COc1ncc2nc(-c3ccc(Cl)cc3)c(=O)n(C)c2n1
CC(C)c1nc2oc3c(N4CCN(C)CC4)ncnc3c2c2c1CCC2
COc1ccc(N2CCN(Cc3cc(=O)oc4ccc5ccccc5c34)CC2)cc1
Cc1nn(-c2ccccc2)c(CC(C)(C)C(=O)O)c1C(=O)O
O=C(Nc1ccccc1F)c1cc(S(=O)(=O)N2CCCCC2)cs1
O=c1c(CCc2ccccc2)nc2cnc(N3CCNCC3)nc2n1Cc1cccs1
CCCOC(=O)C1=C(C)NC2=C(C(=O)C(C(=O)OC)C(C)C2)C1c1ccc(N(C)C)cc1 (stereo not given)
Cc1ccc(C(=O)Nc2nnc(-c3cccs3)s2)cc1C
Cc1noc(C)c1-c1nc(Nc2ccccc2)c2ccccc2n1
COc1ccc(C(C(O)C(=O)c2c[nH]c3ccccc23)N2CCN(c3ccccc3)CC2)cc1 (stereo not given)
O=C(OCC(O)C(O)COC(=O)c1ccccc1)c1ccccc1 (stereo not given)
O=c1c(-c2ccc(F)cc2)nc2cnc(N3CCNCC3)nc2n1Cc1cccs1
N#CCCn1c(=O)c(-c2cc(F)cc(F)c2)nc2cnc(Oc3ccccc3)nc21
CC1Cc2cc(/C(O)=C3\C(=O)C(=O)N(CCN4CCOCC4)C3c3ccccc3F)ccc2O1 (stereo not given)
CCCCCNC(=O)Cc1ccc(OC)cc1
CC(C)(C)c1ccc(C(=O)NCCC(=O)NCc2ccco2)cc1
COCCn1c(=O)c(-c2cc(F)cc(F)c2)nc2cncnc21
Cc1cc(N2CCCC2)n2nc(C)c(-c3ccccc3)c2n1
Cc1cc(N2C(=O)C(=O)/C(=C(/O)c3ccc(Cl)cc3)C2c2cccc(Br)c2)no1 (stereo not given)
Cc1c(C)c2c(c(C)c1O)CC[C@@](C)(CN1CCN(c3cc(N4CCCC4)nc(N4CCCC4)n3)CC1)O2
O=c1c(-c2cc(F)cc(F)c2)nc2cnc(Oc3ccccc3)nc2n1C[C@H]1CCCO1
O=C(O)CCC(=O)N(Cc1ccco1)c1nc(-c2ccccc2)cs1
CN(C)CCNC(=O)C(C(=O)c1ccccc1)n1ccccc1=O (stereo not given)
CN1CCN(S(=O)(=O)c2ccc(NC(=O)C3CCCO3)cc2)CC1 (stereo not given)
N#Cc1cccc(-c2nc3cnc(N4CCNCC4)nc3n(C3CC3)c2=O)c1
O=C(NCCCCO)C(F)(F)C(F)(F)C(F)(F)C(=O)NCCCCO
COc1ccccc1CNc1ncnc2ccc(-c3ccc4c(c3)OCO4)cc12
Cc1ccc2nc(-c3ccc(SCC(=O)Nc4cc(C)on4)nc3)[nH]c2c1
CN1CCN(c2ncc3nc(-c4ccc(Cl)cc4)c(=O)n(-c4ccccc4)c3n2)CC1
Cc1cc(C)nc(SCc2nnc(SCC(=O)Nc3ncc(C)s3)n2Cc2ccco2)n1
CC(C)C(NC(=O)c1cccc(S(=O)(=O)N2CCOCC2)c1)C(=O)NCCc1ccccn1 (stereo not given)
COc1ccc(NS(=O)(=O)c2ccc(NC(=O)C(C)(C(F)(F)F)C(F)(F)F)cc2)nn1
c1cncc(CNc2ccnc(-c3ccc4c(c3)OCO4)n2)c1
COCCn1c(=O)c(C)nc2cnc(N(C)C)nc21
Cn1c(=O)c2c(n(Cc3ccccc3)c1=O)NC(=O)C2CC(=O)N1CCc2ccccc2C1 (stereo not given)
CC(C)c1ccc(NC(=O)NC2CCCCC2)cc1
CC(C)NC(=O)N1CC[C@@]2(CCCN(C(=O)c3ccco3)C2)C1
Cc1nn(-c2ccccc2)c2sc(C(=O)N(Cc3ccco3)C(C)C(=O)NC(C)(C)C)cc12 (stereo not given)
c1ccc2c(Nc3ccncc3)nc(-c3ccc4c(c3)OCO4)nc2c1
CCCC(=O)N1c2ccc(-c3csc(N)n3)cc2CC1C (stereo not given)
COC(=O)c1ccccc1NC(=O)CSc1ccccn1
COc1cccc(-c2cc(NCCc3c[nH]c4ccc(OC)cc34)ncn2)c1
CN1CCc2c(sc3c2c(NCc2ccco2)nc2nnnn23)C1
CSc1ccc(-c2c(C#N)c(N)nc3c2c(C)nn3-c2ccccc2)cc1
Cc1cc(N2CCCCC2)nc2ccc(Cc3ccc4nc(N5CCCCC5)cc(C)c4c3)cc12
COc1ccc(-c2nc3cnc(Oc4ccccc4)nc3n(Cc3cccs3)c2=O)cc1
COc1ccc(Cl)cc1NC(=O)c1oc(C)nc1C
CC1Cn2c(nnc2-c2cccs2)S1 (stereo not given)
Cc1cnc(CNc2cc(-c3c(C)noc3C)ncn2)cn1
CCOc1ccc(-c2nnn(CC(=O)N3CCN(c4ccc(OC)cc4)CC3)n2)cc1OCC
CCc1ccccc1NC(=O)CSc1nnc([C@@H](NC(=O)OC(C)(C)C)C(C)C)o1
COc1ccc(-n2c(=O)c(C)nc3cnc(N4CCOCC4)nc32)cc1
O=c1[nH][nH]c(=O)c2cc(N3CCCC3)ccc12
Cn1c(-c2ccc(C(=O)c3ccccc3)s2)nc2ccccc21
Nc1nonc1-c1nc2ccccc2n1CCC(=O)O
COCCn1c(=O)c(-c2ccc(OC)cc2)nc2cnc(Oc3cccc(Cl)c3)nc21
N#Cc1ccc(OCCN2C(=O)NC3(CCSC3)C2=O)cc1 (stereo not given)
CC(CCc1ccccc1)NC(=O)c1ccc(Br)o1 (stereo not given)
Cc1nc2cnc(N3CCNCC3)nc2n(Cc2ccc(F)cc2)c1=O
COc1ccc(-n2ncc3c(N4CCc5ccccc54)ncnc32)cc1
O=C(COc1ccc2c3c(c(=O)oc2c1)CCC3)NC1CCCCC1
CCC(c1nnnn1C1CCCC1)N1CCN(C(=O)c2ccco2)CC1 (stereo not given)
CN(C)c1cc(N)c2ccccc2n1 (tested in a mixture with another compound)
COc1ccc(C(C)=O)cc1COC(=O)Cn1cnc2ccccc2c1=O
COC(=O)CNC(=O)c1ccc2c(c1)S(=O)(=O)c1ccccc1C2=O
CCOCCOC(=O)C1=C(C)N(C)C(=O)NC1c1ccccc1F (stereo not given)
CCOC(=O)CSc1nc2sc3c(c2c(=O)[nH]1)CC(C)(C)OC3
CC(C)[C@H](NC(=O)Nc1ccc(S(N)(=O)=O)cc1)C(=O)O
CCNc1nc(NCC)nc(N(C)n2cnnc2)n1
O=C(NCc1ccco1)c1cnn2c(C(F)(F)F)cc(-c3ccco3)nc12
